# Source: PubChem BioAssay AID1455 (National Center for Advancing Translational Sciences (NCATS), 2008)
# Results filed as inconclusive are left out. Activity calls are given as the source filed them. The call rests on the fitted dose curve; in most records, active means well fitted inhibition curve with a large enough effect; inconclusive means small, poorly fitted or top-dose-only effect; inactive means no such curve, though single readings can be large or run the other way.
# Target: Ubiquitin carboxyl-terminal hydrolase 2 (Homo sapiens) (UniProt O75604)
# Assay: Confirmation Concentration-response Assay for Inhibitors of Ubiquitin-specific Protease USP2a
# Conditions: USP2 core, Ub-PLA2 coupled fluorescence, NBD C6-HPC
# Source text: NIH Molecular Libraries Screening Centers Network [MLSCN] NIH Chemical Genomics Center [NCGC] MLSCN Grant: XO1-MH079852-01 PI Name: Nicholson, Ben. Progenra Inc, Malvern, PA NCGC Assay Overview: Homeostasis of cellular proteins is maintained through a combination of synthesis and degradation. The pathway that accounts for the majority of protein degradation is the ubiquitin-proteasomal pathway. Ubiquitin (Ub) is highly conserved in all cells and the generation of a multi-Ub chain typically targets proteins for degradation by the proteasome. However, ubiquitination is highly reversible and dynamic. […] Thus, this coupled assay gives a fluorescent read-out, which is generated through the cleavage of the PLA2 reporter enzyme. […]
# NCGC Assay Protocol Summary: The assay buffer, prepared fresh at the day of the assay, contains 20mM Tris-HCl pH 8.0, 2mM CaCl2, 2mM beta-Mercaptoethanol, 0.1% DMSO. […] Plates were read immediately (0 Hour) on an Envision (Perkin Elmer) plate reader using the following wavelengths Ex 460nm /Em 535nm. Then, the assay plates were incubated for 2.5 hours and read again on the Envision using the same settings Data were normalized to the to AC100 inhibition (NEM). Concentration-response curves were fitted to the normalized data and the concentration-response curves were then classified based on curve quality (r2), response magnitude and degree of measured activity. […]
# Ubiquitin carboxyl-terminal hydrolase 2 (Homo sapiens), sequence (O75604 whole entry, looked up): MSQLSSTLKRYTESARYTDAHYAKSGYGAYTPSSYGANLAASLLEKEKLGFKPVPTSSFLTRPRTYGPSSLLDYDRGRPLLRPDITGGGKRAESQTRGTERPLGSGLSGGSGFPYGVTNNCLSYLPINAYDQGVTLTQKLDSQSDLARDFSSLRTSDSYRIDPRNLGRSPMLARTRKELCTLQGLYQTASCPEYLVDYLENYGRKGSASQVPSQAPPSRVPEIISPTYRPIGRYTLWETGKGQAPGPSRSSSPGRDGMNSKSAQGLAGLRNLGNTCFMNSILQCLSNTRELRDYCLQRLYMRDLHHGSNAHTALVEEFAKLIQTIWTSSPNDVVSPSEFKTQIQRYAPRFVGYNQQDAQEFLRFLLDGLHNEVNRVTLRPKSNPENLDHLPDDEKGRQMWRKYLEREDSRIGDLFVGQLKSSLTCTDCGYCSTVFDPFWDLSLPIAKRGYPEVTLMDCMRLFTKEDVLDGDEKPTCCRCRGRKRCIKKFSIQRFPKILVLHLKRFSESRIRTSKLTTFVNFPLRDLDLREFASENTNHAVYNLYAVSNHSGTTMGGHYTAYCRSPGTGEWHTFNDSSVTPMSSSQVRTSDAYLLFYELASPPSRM
smiles,measurement,value
Cc1ccc2scc(N3CCN(C)CC3)c(=O)c2c1,Potency,12.6 µM (active)
